KCNH2 3.1 inh – qHTS for Inhibitors of KCHN2 3.1: Mutant qHTS; Potassium voltage-gated channel subfamily H member 2, brain isoform KCNH2 3.1 (human); U2OS KCNH2 3.1, thallium flux FluxOr; hits give low values; activity change, % (tested at about 1.8 µM); 0.95% of 340,000 active;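 active = maximum activity change below -70%; inconclusive = maximum activity change from -70% to -50%; inactive = maximum activity change above -50%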;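 note: thallium influx rate constant from kinetic fluorescence after stimulation buffer; % is set by controls: 0 for no effect and ±100 for the full control effect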
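We transduce U2OS cells with the mutant 3.1 virus, culture them overnight, load FluxOr with Red40 quencher for 45 min, then add stimulation buffer and read kinetically for 2 min to derive a normalized rate constant.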
CBFb-RUNX1 inh – qHTS Assay for Compounds Blocking the Interaction Between CBF-beta and RUNX1 for the Treatment of Acute Myeloid Leukemia. 230,000 tested, under 10 active. Runt-related transcription factor 1 (Homo sapiens) + Core-binding factor subunit beta …. AID 1477, 2009. Potency, µM (doses to about 59.8 µM), inactives show top-dose activity, negative = inhibition, usual class: inhibitors. AlphaScreen CBFb-His/RUNX1-biotin binding, biochemical; note: % of control where 0% means no effect
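Inhibition was taken as any reduction in AlphaScreen signal from the CBF-beta–RUNX1 pair (His and biotin tags, 30 nM each), measured after compound (15 min) and bead (90 min) incubations at room temperature.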
MBNL1 CUG block – qHTS Assay for Inhibitors of MBNL1-poly(CUG) RNA binding; Muscleblind-like protein 1 (Homo sapiens), Q9NR56; TR-FRET MBNL1-His/biotin-(CUG)12 binding, 665/545 ratio; Potency, µM (titrated, usually from 57.5 µM), for inactives: at the highest dose activity change, negative = inhibition, actives largely listed as inhibitors; 0.036% of 280,000 active; AID 2675, 2010; active = well fitted inhibition curve with a large enough effect in the signal ratio, with a control signal flat, not every such curve was filed as active; inconclusive = small, poorly fitted or top-dose-only effect, or effect the other way, or a change in a side signal; inactive = no such curve, though single readings can be large or run the other way; the % refers to the signal ratio; note: potency is the fitted concentration of half-maximal effect; % is set by controls: 0 for no effect and ±100 for the full control effect
Target sequence (Q9NR56 whole entry, looked up): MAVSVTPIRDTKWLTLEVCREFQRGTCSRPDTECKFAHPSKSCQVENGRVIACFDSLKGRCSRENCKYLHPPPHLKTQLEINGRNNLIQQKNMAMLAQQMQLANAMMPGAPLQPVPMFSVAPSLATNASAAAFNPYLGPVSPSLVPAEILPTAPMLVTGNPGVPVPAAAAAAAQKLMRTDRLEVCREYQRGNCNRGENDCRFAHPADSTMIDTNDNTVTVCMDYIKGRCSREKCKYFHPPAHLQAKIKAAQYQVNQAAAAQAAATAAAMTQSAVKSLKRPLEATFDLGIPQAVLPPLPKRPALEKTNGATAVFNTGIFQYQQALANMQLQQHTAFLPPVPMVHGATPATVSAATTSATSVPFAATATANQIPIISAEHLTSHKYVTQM
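TR-FRET readout: Ex 340 nm, 665/545 nm emission ratio, normalized to buffer-only (basal) and MBNL1-(CUG)12 controls. Complex of MBNL1-His with Biotin-(CUG)12, compounds 92 nM–58 uM, incubated 60 min at room temperature.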
PLK1 PBD block – qHTS for Inhibitors of PLK1-PDB (polo-like kinase 1 - polo-box domain): Primary Screen. Serine/threonine-protein kinase PLK1 (Homo sapiens), P53350. Plk1 PBD binding of FITC phosphopeptide, fluorescence polarization. Potency, µM, for inactives: max response, negative = inhibition, hits mostly inhibitors. 2.8% of 360,000 active. AID 720504, 2013; note: potency is the fitted concentration of half-maximal effect; series mostly up to about 57 µM; % is set by controls: 0 for no effect and ±100 for the full control effect; nearly all actives have a fitted effect of over 65% in size
VDR inh – Inhibitors of the vitamin D receptor (VDR): qHTS; Vitamin D3 receptor (Homo sapiens), P11473; VDR-SRC2-3 peptide fluorescence polarization, 2 h; Potency, µM, for inactives: max response, negative = inhibition, actives largely listed as inhibitors; 0.93% of 400,000 active; AID 504847, 2011; note: potency is the fitted concentration of half-maximal effect; % is set by controls: 0 for no effect and ±100 for the full control effect
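FP read-out; VDR + SRC2-3 coactivator peptide; 23 nl compound by pintool; 2 h RT incubation; reagents held at 4 deg C, protected from light.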
KCNH2 WT inh – qHTS for Inhibitors of KCHN2 3.1: Wildtype qHTS | Voltage-gated inwardly rectifying potassium channel KCNH2 (Homo sapiens), Q12809 | U2OS, BacMam KCNH2, thallium flux FluxOr; hits give low values | activity change, % at 1.84 µM | 0.37% of 340,000 active | AID 720551, 2013;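 active = maximum activity change below -70%; inconclusive = maximum activity change between -70% and -50%; inactive = maximum activity change above -50%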; note: % is set by controls: 0 for no effect and ±100 for the full control effect
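U2OS cells were transduced with wild-type KCNH2 virus (2.03 x 10^8 / mL) for 4 h at room temperature, then cultured overnight at 37 C. Thallium flux was read with FluxOr dye. Rate constants were normalized to DMSO controls.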
USP1-UAF1 confirm – Inhibitors of USP1/UAF1: Hit Validation in Primary Assay | Potency, µM (series often up to 56.8 µM), without a hit: at the highest dose activity change, negative = inhibition, actives largely listed as inhibitors | Ub-Rhodamine cleavage, fluorescence kinetic read | 50% of 50 active | shares compounds with VDR inh
VDR inh confirm – qHTS for Inhibitors of the vitamin D receptor (VDR): Hit Validation in Primary Screen; shares compounds with VDR inh; VDR-coactivator inhibition assay, qHTS confirmation; Potency, µM, usual class: inhibitors; 89% of 840 active; AID 602199, 2012; note: potency is the fitted concentration of half-maximal effect
VDR FP – qHTS for Inhibitors of the vitamin D receptor (VDR): Hit Validation using a Fluorescein Assay; shares compounds with VDR inh; VDR-coactivator binding, fluorescein fluorescence polarization; Potency, µM (series often up to 57.1 µM), for inactives: at the highest dose activity change, negative = inhibition, usual class: inhibitors; 48% of 840 active; note: potency is the fitted concentration of half-maximal effect
VDR bla – qHTS for Inhibitors of the vitamin D receptor (VDR): Hit Validation using a Beta-Lactamase Assay | shares compounds with VDR inh | VDR beta-lactamase reporter cells, FRET ratio; cells co-treated with VDR agonist LG190178 | Potency, µM (top dose mostly 46.1 µM), for inactives: at the top dose activity change, negative = inhibition, hits mostly inhibitors | 23% of 840 active; note: potency is the fitted concentration of half-maximal effect; % is set by controls: 0 for no effect and ±100 for the full control effect
VDR viability – qHTS for Inhibitors of the vitamin D receptor (VDR): Hit Validation using a Cytotoxicity Assay | shares compounds with VDR inh | Potency, µM (highest dose often 48.3 µM), inactives show at the top dose activity change, negative = cytotoxicity, usual class: cytotoxic | 18% of 840 active | cytotoxicity counter-screen, cell viability, qHTS;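 note: potency is the fitted concentration of half-maximal effect; plate controls were DMSO for no effect and high-concentration cycloheximide for full effect; nearly all actives have a fitted effect of over 75% in size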
* hit, by the source's call; ? = inconclusive; / = no result shown. This is a sample that favours compounds with a hit; in the whole collection about 3.8% have one here. Unless noted, calls come from the whole dose curve; as a rule, active = well fitted curve in the direction sought with a large enough effect; inconclusive = small, poorly fitted or top-dose-only effect, or another doubt; inactive = no such curve, though single readings can be large; an effect the other way counts as inactive or inconclusive.

SMILES	KCNH2 3.1 inh	CBFb-RUNX1 inh	MBNL1 CUG block	PLK1 PBD block	VDR inh	KCNH2 WT inh	VDR inh confirm	VDR FP	VDR bla	VDR viability	others
CCC(C)NC(=O)CN1C(=O)CSc2ccc(S(=O)(=O)N3CCCC3)cc21 (stereo unspecified)	8	/	-11%	-15%	-9%	3	/	/	/	/
O=C(c1cccs1)N1CCCc2cc(NS(=O)(=O)c3ccc(F)cc3F)ccc21	/	/	/	/	-6%	/	/	/	/	/
CCOc1ccccc1NC(=O)Cn1c(=O)n(Cc2nc(C)no2)c(=O)c2ccccc21	/	/	/	/	9%	/	/	/	/	/
Cc1cccc(NC(=O)c2oc3ccccc3c2NC(=O)Cc2coc3cc(C)cc(C)c23)c1	/	/	/	/	10%	/	/	/	/	/
CN1CCC2(CC1)N=C(c1ccc(F)cc1)C(=S)N2C(=O)c1ccccc1	-20	-3%	21%	?	45µM*	-23	19*	?	1%	?
COc1ccc(OC)c(S(=O)(=O)N2CCC(c3ccncc3)CC2)c1	/	/	/	/	-3%	/	/	/	/	/
COc1ccc(/C=C/C(=O)c2ccccn2)cc1	-6	?	?	-12%	40µM*	5	34*	?	34%	-14%
CCOc1ccccc1CNS(=O)(=O)c1ccc2c(c1)CCCN2C(C)=O	/	/	/	/	-2%	/	/	/	/	/
O=C1C(=O)c2c(C(=O)c3ccccc3)coc2-c2ccccc21	-12	-29%	4%	?	3.2µM*	-5	4.2*	?	?	18µM*
O=C(CSC1=NS(=O)(=O)c2ccccc21)Nc1ccccc1	-1	5%	8%	11µM*	16µM*	36	11*	-18%	-6%	-14%
O=C(CCCN1CCOCC1)c1ccc2c(c1)OCCO2	6	1%	-3%	-1%	-19%	-4	/	/	/	/
O=[N+]([O-])/C=C/c1cn(Cc2ccccc2)c2ccccc12	-5	-1%	-3%	?	14µM*	-3	12*	?	?	?
O=C(Nc1ccc(N2CCOCC2)c(S(=O)(=O)Nc2ccc(Cl)cc2)c1)c1cnccn1	6	-9%	-3%	5.3µM*	79µM*	-1	17*	?	18%	-12%
CCOc1cc(/C=C2\COc3ccccc3C2=O)cc(Br)c1OCC(=O)N(C)C	-2	/	-3%	-26%	20µM*	5	6*	?	?	18µM*
Cc1[nH]n(-c2ncc(-c3ccccc3)s2)c(=O)c1C(c1ccc(Br)cc1)C(C#N)C#N (stereo unspecified)	13	1%	/	2.7µM*	35µM*	47	7.5*	?	?	-18%
CC(C)(C)C(=O)Nc1ccc2c(c1)C(=O)C(=O)c1ccccc1-2	/	/	/	/	8.9µM*	/	1.3*	1µM*	4.1µM*	6µM*
NCC(O)COc1cccc2ccccc12 (stereo unspecified)	/	12%	/	/	7%	/	/	/	/	/
COc1ccccc1-c1nc2c(c(SCC(=O)Nc3ccc(C)c(C)c3)n1)Cc1c(CO)cnc(C)c1O2	/	/	/	/	8%	/	/	/	/	/
N#C/C(=C\c1ccc(-c2cc(Cl)ccc2Cl)o1)C(=O)Nc1cccc2ncccc12	/	/	/	/	?	/	/	/	/	/	USP1-UAF1 confirm=?
Oc1c(Br)cc(Br)cc1/C=N/N1CCN(Cc2ccccc2)CC1	-14	4%	-5%	-4%	9%	8	/	/	/	/
CCC(C)(C)c1nnc(NC(=O)C2CCN(C(=O)c3ccco3)CC2)s1	1	/	0%	2.4µM*	50µM*	-4	6.7*	?	-12%	4%
COCCNC(=O)C1CCCN(Cc2ccccc2)CC1 (stereo unspecified)	/	/	/	-9%	/	/	/	/	/	/
CCOC(=O)C1=C(O)/C(=C/c2ccc(-c3ccccc3C(=O)O)o2)SC1=Nc1ccc(OC)cc1	-9	-7%	?	-8%	2%	9	/	/	/	/
CC1CCc2c(sc(NC(=O)CCC(=O)O)c2C(=O)NC2CC2)C1 (stereo unspecified)	8	/	0%	5.3µM*	56µM*	-8	27*	28µM*	10%	-5%
O=C(O)c1cccc(CN2C(=O)S/C(=C/c3cccc([N+](=O)[O-])c3)C2=O)c1	-1	1%	?	?	20µM*	-8	18*	22µM*	-23%	-8%
CCCOC(=O)c1c(NC(=O)C2CCCO2)sc(C(=O)OC)c1C (stereo unspecified)	3	7%	-4%	9.5µM*	79µM*	-1	24*	?	-5%	13%
O=C(CSc1ccc([N+](=O)[O-])cc1)Nc1cccc(S(=O)(=O)Nc2ccccc2F)c1	/	-9%	?	9.5µM*	79µM*	-27	19*	22µM*	21%	-9%
Nc1ncnc2c1ncn2[C@@H]1O[C@H](CNCc2ccc(-c3cc(C(F)(F)F)ccc3Cl)o2)[C@@H](O)[C@H]1O	5	/	/	-11%	28µM*	-1	?	?	11%	14%
O=C(O)c1ccc(/C=C2\COc3ccccc3C2=O)cc1	4	/	-4%	-19%	20µM*	11	21*	22µM*	?	?
